# In the supplement of paper PMC11001985:
# Values without a mark were called inactive.
# Compound: C#CCNC(=O)CCSSCCC(=O)NCCc1ccc(C=O)c(C=O)c1
# Experiment: lysine labeling ratio R10:1 (500 µM / 50 µM probe), SILAC-ABPP in living cells; higher = lower intrinsic lysine reactivity toward the probe, active = 2 or less
# Details: HeLa; probe concentrations 500 vs 50 µM
# Method in brief: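 In PBS at room temperature, living HeLa cells grown with SILAC light or heavy labels were treated with 50 µM or 500 µM of an alkyne-tagged, disulfide-linked lysine probe, with label swaps in both directions. Analysis was by LC-MS/MS on a TIMS-TOF Pro after click to biotin-azide, neutravidin capture and DTT release. For each lysine, R is the median across forward and reverse replicates of the filtered median high-probe/low-probe MS1 peptide ratio, capped at 20.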
# UniProt Q14517, sequence (Q14517 whole entry): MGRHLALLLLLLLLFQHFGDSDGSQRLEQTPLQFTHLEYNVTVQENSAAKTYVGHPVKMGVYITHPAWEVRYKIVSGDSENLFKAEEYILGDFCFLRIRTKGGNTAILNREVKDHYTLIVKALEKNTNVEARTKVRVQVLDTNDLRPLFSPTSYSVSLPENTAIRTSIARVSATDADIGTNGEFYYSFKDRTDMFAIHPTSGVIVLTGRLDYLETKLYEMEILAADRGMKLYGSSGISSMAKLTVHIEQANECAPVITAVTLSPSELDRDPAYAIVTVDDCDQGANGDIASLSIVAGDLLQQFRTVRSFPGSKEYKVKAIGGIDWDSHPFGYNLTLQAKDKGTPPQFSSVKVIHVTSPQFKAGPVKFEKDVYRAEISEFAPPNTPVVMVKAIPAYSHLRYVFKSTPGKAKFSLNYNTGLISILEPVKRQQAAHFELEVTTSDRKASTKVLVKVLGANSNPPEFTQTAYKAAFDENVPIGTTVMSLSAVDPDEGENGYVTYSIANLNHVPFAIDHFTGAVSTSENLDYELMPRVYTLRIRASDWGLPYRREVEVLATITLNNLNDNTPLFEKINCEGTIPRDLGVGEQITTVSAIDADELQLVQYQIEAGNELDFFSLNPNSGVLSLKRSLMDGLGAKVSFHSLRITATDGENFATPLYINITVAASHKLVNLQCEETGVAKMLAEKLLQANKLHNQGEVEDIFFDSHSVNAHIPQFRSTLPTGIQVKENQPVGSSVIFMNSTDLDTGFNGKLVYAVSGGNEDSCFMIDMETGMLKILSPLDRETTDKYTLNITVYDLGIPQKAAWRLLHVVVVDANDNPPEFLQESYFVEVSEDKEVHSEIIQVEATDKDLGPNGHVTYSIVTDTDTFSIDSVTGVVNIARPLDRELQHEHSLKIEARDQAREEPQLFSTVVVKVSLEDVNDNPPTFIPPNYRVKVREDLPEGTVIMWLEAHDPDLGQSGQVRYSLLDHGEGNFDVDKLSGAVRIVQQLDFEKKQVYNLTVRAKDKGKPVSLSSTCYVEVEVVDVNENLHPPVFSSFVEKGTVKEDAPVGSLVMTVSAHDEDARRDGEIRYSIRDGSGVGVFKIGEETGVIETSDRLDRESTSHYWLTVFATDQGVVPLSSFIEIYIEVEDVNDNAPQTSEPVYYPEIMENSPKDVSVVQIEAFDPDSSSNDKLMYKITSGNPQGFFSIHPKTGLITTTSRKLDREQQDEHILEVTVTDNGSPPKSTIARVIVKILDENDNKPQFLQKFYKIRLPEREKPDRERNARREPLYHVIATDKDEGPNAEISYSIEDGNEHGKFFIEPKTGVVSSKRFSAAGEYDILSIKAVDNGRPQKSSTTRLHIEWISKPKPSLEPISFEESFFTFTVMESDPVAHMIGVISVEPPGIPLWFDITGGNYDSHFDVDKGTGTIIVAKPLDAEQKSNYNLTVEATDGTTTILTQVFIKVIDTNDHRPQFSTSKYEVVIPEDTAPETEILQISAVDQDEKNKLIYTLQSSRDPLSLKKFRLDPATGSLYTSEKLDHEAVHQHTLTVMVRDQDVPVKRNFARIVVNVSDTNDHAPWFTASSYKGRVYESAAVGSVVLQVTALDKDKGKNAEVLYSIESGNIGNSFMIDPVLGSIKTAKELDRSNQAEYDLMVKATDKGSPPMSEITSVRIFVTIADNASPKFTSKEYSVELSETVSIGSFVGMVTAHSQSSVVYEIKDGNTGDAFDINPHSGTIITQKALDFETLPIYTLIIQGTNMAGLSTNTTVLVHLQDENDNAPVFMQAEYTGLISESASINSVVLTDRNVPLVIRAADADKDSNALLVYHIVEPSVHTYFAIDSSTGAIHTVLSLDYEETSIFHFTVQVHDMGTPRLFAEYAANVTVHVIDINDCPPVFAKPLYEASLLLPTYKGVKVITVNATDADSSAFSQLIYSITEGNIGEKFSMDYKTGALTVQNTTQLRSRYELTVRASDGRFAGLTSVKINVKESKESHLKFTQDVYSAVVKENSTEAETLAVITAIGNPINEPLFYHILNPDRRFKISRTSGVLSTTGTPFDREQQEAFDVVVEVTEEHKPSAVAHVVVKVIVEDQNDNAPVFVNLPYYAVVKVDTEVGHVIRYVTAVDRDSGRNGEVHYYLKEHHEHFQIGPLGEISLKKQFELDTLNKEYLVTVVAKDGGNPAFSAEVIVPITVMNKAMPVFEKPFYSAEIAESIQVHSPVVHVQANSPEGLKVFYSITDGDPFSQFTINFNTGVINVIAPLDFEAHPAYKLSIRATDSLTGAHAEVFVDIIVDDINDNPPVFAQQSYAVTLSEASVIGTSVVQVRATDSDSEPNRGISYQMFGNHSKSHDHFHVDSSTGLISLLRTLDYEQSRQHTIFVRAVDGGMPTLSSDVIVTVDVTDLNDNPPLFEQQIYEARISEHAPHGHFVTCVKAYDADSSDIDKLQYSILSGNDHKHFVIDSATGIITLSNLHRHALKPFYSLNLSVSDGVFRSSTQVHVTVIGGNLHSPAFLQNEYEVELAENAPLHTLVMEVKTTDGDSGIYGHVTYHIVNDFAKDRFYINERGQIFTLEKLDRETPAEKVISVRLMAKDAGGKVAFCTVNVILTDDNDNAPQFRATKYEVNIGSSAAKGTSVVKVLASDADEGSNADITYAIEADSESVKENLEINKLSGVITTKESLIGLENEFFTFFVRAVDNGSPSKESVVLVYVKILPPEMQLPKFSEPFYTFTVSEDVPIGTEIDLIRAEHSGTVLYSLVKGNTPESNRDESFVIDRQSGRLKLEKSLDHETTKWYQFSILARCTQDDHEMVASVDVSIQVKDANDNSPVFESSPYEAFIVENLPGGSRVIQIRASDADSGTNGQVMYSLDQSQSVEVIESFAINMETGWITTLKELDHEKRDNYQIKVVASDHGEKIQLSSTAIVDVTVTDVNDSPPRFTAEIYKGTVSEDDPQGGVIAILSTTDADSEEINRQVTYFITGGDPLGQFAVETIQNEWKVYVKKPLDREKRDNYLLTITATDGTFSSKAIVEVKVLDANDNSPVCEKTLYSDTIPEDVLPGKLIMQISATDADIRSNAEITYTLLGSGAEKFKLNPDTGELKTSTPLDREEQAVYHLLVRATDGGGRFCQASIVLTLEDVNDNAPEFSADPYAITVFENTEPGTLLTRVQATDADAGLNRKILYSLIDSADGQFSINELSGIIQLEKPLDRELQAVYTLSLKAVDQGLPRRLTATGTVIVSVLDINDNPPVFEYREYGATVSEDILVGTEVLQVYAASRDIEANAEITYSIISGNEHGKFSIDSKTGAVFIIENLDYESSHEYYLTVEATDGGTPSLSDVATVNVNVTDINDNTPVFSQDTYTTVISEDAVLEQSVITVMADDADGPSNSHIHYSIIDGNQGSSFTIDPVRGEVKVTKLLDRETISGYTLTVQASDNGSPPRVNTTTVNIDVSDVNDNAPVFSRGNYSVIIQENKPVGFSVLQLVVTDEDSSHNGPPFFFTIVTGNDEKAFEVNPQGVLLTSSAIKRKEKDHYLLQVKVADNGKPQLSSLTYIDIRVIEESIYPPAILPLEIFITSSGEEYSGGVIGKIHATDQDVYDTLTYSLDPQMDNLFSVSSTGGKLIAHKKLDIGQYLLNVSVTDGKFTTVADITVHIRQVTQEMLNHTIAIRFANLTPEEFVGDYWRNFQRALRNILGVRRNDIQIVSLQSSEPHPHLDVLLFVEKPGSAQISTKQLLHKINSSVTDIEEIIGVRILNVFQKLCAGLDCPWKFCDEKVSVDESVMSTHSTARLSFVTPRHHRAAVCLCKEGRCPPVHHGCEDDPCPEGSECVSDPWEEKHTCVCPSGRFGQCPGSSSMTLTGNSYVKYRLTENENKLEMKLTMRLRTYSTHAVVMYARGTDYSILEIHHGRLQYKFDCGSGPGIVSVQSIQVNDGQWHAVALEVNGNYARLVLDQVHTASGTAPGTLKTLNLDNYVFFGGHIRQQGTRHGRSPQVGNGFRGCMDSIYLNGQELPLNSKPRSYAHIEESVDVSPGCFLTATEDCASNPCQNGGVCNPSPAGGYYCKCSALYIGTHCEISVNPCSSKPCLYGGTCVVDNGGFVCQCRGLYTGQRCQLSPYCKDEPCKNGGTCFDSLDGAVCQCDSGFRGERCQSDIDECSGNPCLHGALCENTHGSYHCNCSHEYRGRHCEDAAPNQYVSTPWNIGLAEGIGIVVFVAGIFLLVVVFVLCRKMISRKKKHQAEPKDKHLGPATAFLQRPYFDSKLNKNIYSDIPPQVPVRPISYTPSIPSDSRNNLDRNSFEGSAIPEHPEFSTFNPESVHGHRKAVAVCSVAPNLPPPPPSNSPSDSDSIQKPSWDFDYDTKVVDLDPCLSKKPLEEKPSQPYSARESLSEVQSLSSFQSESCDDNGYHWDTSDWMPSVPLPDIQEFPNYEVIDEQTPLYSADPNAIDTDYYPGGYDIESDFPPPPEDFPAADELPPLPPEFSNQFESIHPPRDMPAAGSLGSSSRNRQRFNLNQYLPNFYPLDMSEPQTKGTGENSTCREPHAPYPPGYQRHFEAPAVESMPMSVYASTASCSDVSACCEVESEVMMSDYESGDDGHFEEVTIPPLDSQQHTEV
# UniProt P61088, sequence (P61088 whole entry): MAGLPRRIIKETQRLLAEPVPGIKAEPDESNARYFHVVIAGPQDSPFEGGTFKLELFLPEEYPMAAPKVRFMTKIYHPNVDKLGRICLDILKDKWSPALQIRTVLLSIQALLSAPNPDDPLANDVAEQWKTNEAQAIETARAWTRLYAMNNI
# UniProt P30533, sequence (P30533 whole entry): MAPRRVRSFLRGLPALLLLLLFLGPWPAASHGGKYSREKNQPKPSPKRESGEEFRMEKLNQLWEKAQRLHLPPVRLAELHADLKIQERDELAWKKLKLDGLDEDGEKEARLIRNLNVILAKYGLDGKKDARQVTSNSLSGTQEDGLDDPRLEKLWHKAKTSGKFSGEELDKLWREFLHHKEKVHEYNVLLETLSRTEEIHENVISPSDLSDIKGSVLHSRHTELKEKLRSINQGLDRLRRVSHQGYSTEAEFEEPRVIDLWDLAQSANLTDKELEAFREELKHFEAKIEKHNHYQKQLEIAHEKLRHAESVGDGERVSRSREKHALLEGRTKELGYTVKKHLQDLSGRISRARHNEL
row,Target,lysine labeling ratio R10:1
1,UniProt P61088 (lysine site: K82),1.19 (active)
2,EGFR (lysine site: K294) (UniProt P00533),3.59
3,H2AFX (lysine site: K37) (UniProt P16104),2.89
4,MAP4 (lysine site: K933) (UniProt P27816),1.9 (active)
5,LRPAP1 (lysine site: K65) (UniProt P30533),4.18
6,Q95604 (lysine site: K145) (UniProt P10321),2.39
7,HNRNPA1 (lysine site: K113) (UniProt P09651),4.81
8,CACYBP (lysine site: K212) (UniProt Q9HB71),1.91 (active)
9,SMC2 (lysine site: K222) (UniProt O95347),1.74 (active)
10,PDIA6 (lysine site: K150) (UniProt Q15084),4.08
11,HSPA8 (lysine site: K531) (UniProt P11142),3.46
12,LAMC1 (lysine site: K1354) (UniProt P11047),1.67 (active)
13,FKBP4 (lysine site: K354) (UniProt Q02790),1.51 (active)
14,UniProt P62277 (lysine site: K9),2.44
15,S100A4 (lysine site: K48) (UniProt P26447),5.05
16,UniProt P60660 (lysine site: K81),3.44
17,DSG2 (lysine site: K406) (UniProt Q14126),3.75
18,UniProt Q16513 (lysine site: K690),2.89
19,RBMX (lysine site: K86) (UniProt P38159),2.06
20,FLNB (lysine site: K1584) (UniProt O75369),3.06

row,Target,lysine labeling ratio R10:1
1,EWSR1 (lysine site: K644) (UniProt Q01844),1.76 (active)
2,UniProt P14618 (lysine site: K247),3
3,UniProt P68371 (lysine site: K58),2.53
4,HNRNPM (lysine site: K716) (UniProt P52272),1.35 (active)
5,INSR (lysine site: K511) (UniProt P06213),2.12
6,DDX5 (lysine site: K391) (UniProt P17844),10.4
7,SLC3A2 (lysine site: K615) (UniProt P08195),3.54
8,SERPINH1 (lysine site: K190) (UniProt P50454),2.12
9,FAT1 (lysine site: K369) (UniProt Q14517),1.01 (active)
10,EGFR (lysine site: K327) (UniProt P00533),5.84
11,ACTN4 (lysine site: K535) (UniProt O43707),1.05 (active)
12,FAT1 (lysine site: K2553) (UniProt Q14517),2.67
13,UniProt Q15149 (lysine site: K567),14.2
14,UniProt Q15149 (lysine site: K3685),6.03
15,LAMC1 (lysine site: K1039) (UniProt P11047),3.94
16,CRIM1 (lysine site: K176) (UniProt Q9NZV1),2.01
17,UniProt P61978 (lysine site: K179),3.68
18,BPTF (lysine site: K604) (UniProt Q12830),8.91
19,TKT (lysine site: K310) (UniProt P29401),7.45
20,UniProt P61106 (lysine site: K193),3.57
